Measured values published in PubChem BioAssay AID720576 (National Center for Advancing Translational Sciences (NCATS), 2013).
Some of the results follow. Results filed as inconclusive are left out. A number with no mark means an inactive call. The source made the active and inactive calls. The call rests on the fitted dose curve; in most records, active means well fitted inhibition curve with a large enough effect; inconclusive means small, poorly fitted or top-dose-only effect; inactive means no such curve, though single readings can be large or run the other way.
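Further: 44 h compound exposure; nearly all actives have a fitted effect of over 55% in size.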
On the % scale 0 is the no-effect control and ±100 the full control effect.

Test: qHTS Assay for Inhibitors of Hepatitis C Virus (HCV): Cytotoxicity Counterscreen for Cherry-picked Compounds
Conditions: HCV host cell line cytotoxicity counterscreen; series mostly up to 41.8 µM; activity change, negative = cytotoxicity: at the top concentration
From the text: Hepatitis C virus (HCV) infects about 200 million people in the world. Many infected people progress to chronic liver disease including cirrhosis with a risk of developing liver cancer. To date, there is no effective vaccine for hepatitis C. Current therapy based on interferon is only effective in about half of the patients and is associated with significant adverse effects. The fraction of people with HCV who can complete a successful treatment is estimated to be no more than 10 percent. Recent development of direct-acting antivirals against HCV, such as protease and polymerase inhibitors, is promising but still requires combination with peginterferon and ribavirin for maximal efficacy. In addition, these agents are associated with high rate of resistance and many have significant side effects. Due to the lack of a culture system for infectious HCV, the search for new HCV drugs has been greatly hampered. […] High-throughput screening (HTS) with an infectious HCV system would cover the complete spectrum of potentially druggable targets in all stages of HCV lifecycle, and would have more biological relevance than other cell-based assays. Moreover, targeting several key processes in the viral life cycle may not only increase antiviral efficacy; more importantly, it may also reduce the capacity of the virus to develop resistance to the compound.
The goal of this project is to identify novel HCV inhibitors as new therapies for hepatitis C, using a highly sensitive and specific assay platform based on a HCV infectious cell culture system established in the laboratory and adapted for high-throughput HCV drug screen. The primary assay was used to screen the MLPCN compound library and potential inhibitors were cherry picked for confirmation and further characterization. To evaluate the cytotoxic effect of the selected compounds, a secondary cell based counterscreen using the Promega CellTiter Glo reagent and Huh cell line was developed. The data herein is the result of the Cytotoxicity counterscreen against the cherry picked compounds. No significant activity is the desired outcome for this assay.
NIH Chemical Genomics Center [NCGC]
NIH Molecular Libraries Probe Centers Network [MLPCN]
Assay Submitter (PI): Jake Liang, NIDDK
Cells were plated in a 1536-wel tissue culture grade plates at a final concentration of 1,000 cells/well (3 uL volume). The assay plate was culture for 4 h. Then 23 nL of compounds from the library collection was added to each well and incubated for 44 h at 37C, 5% CO2. A volume of 4.5 uL CellTiterGlo reagent was to each well and the plates were incubated at room temperature for 15 min. The luminescence signal was read for 15 sec using the PerkinElmer ViewLux plate reader.
In the case of `O=S(=O)([N-]c1nc2ccccc2nc1-[n+]1ccc(Cc2ccccc2)cc1)c1ccc(Br)s1`, the “activity change, negative = cytotoxicity” value is reported as -37.7%. With `COCCCn1c(SCc2cccc(OC)c2)nc2cc(OC)c(OC)cc2c1=N` the “activity change, negative = cytotoxicity” value was -6.07%. In the case of `CC(C)(C)c1ccc(Oc2ccc(N)cc2)cc1`, the “activity change, negative = cytotoxicity” value is reported as -51.7%. With `COc1ccc(OCCNC(=O)c2cc(C3CC3)nc3c2cnn3C(C)C)cc1` the “activity change, negative = cytotoxicity” value was 40.8%. With `Cc1ccc(C)c(N2CCN(C(=O)CCCCCn3c(=S)[nH]c4ccc(N5CCOCC5)cc4c3=O)CC2)c1` the Potency was 9.95 µM (active). For `COc1ccc(NC(=O)c2sc(N3CCOCC3)nc2-c2ccccc2)c(OC)c1`, the “activity change, negative = cytotoxicity” value was 13.7%. For `N#C/C(=C1\CCCN1)c1nc(-c2ccccc2)cs1`, the “activity change, negative = cytotoxicity” value was 27.9%. In the case of `Cc1c(-c2cccc(Cl)c2)nc2ccccc2c1C(=O)OCC(=O)N(C)C1CCS(=O)(=O)C1` (stereo not drawn), the “activity change, negative = cytotoxicity” value is reported as 8.7%. With `CCCOc1ccc(C(=O)C(CCC(CNCC)C(=O)c2ccc(OCCC)cc2)CNCC)cc1` (stereo not drawn) the Potency was 7.91 µM (active). In the case of `Cc1cc(-c2cccs2)nc(-n2cccc2)n1`, the “activity change, negative = cytotoxicity” value is reported as -10.5%. In the case of `COc1ccc(C(C(=O)NC2CCCCC2)N(C(=O)CCl)c2ccccc2Cl)cc1` (stereo not drawn), the Potency is reported as 2.5 µM (active). In the case of `CCCc1nc2ccccc2c(C(=O)OCc2nnc(-c3cc(OC)c(OC)c(OC)c3)o2)c1CC`, the “activity change, negative = cytotoxicity” value is reported as -38.9%. For `CN(C)c1nc(N)nc(CSc2nnnn2-c2cccc3ccccc23)n1`, the Potency was 6.28 µM (active).
